In PubChem BioAssay AID1159580 (chemical genetic matrix, 2015):
“And” between values parts separate entries of the source, which are not always exact repeats. Identical values can stand only once. In all, about 5,500 compounds went through this assay and about 2,000 (36%) were called active. Inconclusive results (about 18%) are left out. Rule as the data show it: active = normalized growth mostly below about 0.91 (no sharp cut-off); inconclusive = no clear call, values can overlap the other calls; inactive = mostly above about 0.92. Some of the results follow.

Test: chemical genetic growth profiling, strain panel (AID 1159580);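 also: tested at 20 µM; growth read once vehicle control cultures reached saturation at 30 °C; 1 = growth at the plate median or of vehicle wells; lower values mean less growth of the strain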
Details: S. cerevisiae deletion strains, growth OD

Measured: normalized growth

CC(=O)Oc1c(C)c(C)c2c(c1C)CCC(C)(CCCC(C)CCCC(C)CCCC(C)C)O2 (stereo unspecified)
inactive: locus YAL021C, strain ccr4, hits give low values 1 | locus YAL026C, strain drs2, hits give low values 0.982 | locus YAL030W, strain snc1, hits give low values 0.976 | locus YBL061C, strain skt5, hits give low values 0.995 | locus YBR009C, strain hhf1, hits give low values 0.957 | locus YBR021W, strain FUR4, hits give low values 1.03 | locus YBR023C, strain chs3, hits give low values 0.99 | locus YBR171W, strain sec66, hits give low values 1 | locus YBR229C, strain ROT2, hits give low values 1.02 | locus YBR231C, strain swc5, hits give low values 0.995 | locus YBR279W, strain paf1, hits give low values 0.985 | locus YCL011C, strain gbp2, hits give low values 0.975 | locus YCL016C, strain dcc1, hits give low values 0.985 | locus YCL029C, strain bik1, hits give low values 0.995 | locus YCL061C, strain MRC1, hits give low values 0.998 | locus YCL069W, strain vba3, hits give low values 0.982 | locus YCR088W, strain abp1, hits give low values 0.978 | locus YDL005C, strain med2, hits give low values 0.979 | locus YDL035C, strain GPR1, hits give low values 1.01 | locus YDL040C, strain nat1, hits give low values 0.98 | locus YDL074C, strain BRE1, hits give low values 1 | locus YDL101C, strain DUN1, hits give low values 1.03 | locus YDL134C, strain PPH21, hits give low values 1.02 | locus YDL185W, strain tfp1, hits give low values 0.983 | locus YDL192W, strain arf1, hits give low values 1.01 | locus YDR001C, strain nth1, hits give low values 0.98 | locus YDR069C, strain doa4, hits give low values 0.983 | locus YDR101C, strain arx1, hits give low values 0.983 | locus YDR137W, strain rgp1, hits give low values 0.961 | locus YDR150W, strain NUM1, hits give low values 1.02 | locus YDR159W, strain sac3, hits give low values 0.968 | locus YDR162C, strain NBP2, hits give low values 1.03 | locus YDR195W, strain ref2 0.946 | locus YDR297W, strain sur2, hits give low values 0.987 | locus YDR318W, strain mcm21, hits give low values 1.01 | locus YDR334W, strain swr1, hits give low values 0.988 | locus YDR335W, strain msn5, hits give low values 0.993 | locus YDR388W, hits give low values 0.992 | locus YDR392W, strain spt3, hits give low values 1.03 | locus YDR502C, strain sam2, hits give low values 0.991 | locus YEL003W, strain gim4, hits give low values 0.983 | locus YEL037C, strain rad23, hits give low values 0.985 | locus YEL061C, strain CIN8 (second series), hits give low values 0.975 | locus YEL061C, strain CIN8, hits give low values 1.01 | locus YER015W, strain faa2, hits give low values 0.984 | locus YER016W, strain bim1, hits give low values 0.992 | locus YER110C, hits give low values 0.99 | locus YER111C, strain swi4, hits give low values 0.985 | locus YER155C, strain BEM2 (second series), hits give low values 1.01 | locus YER155C, strain BEM2, hits give low values 1.01 | locus YER167W, strain BCK2, hits give low values 1.02 | locus YFR010W, strain ubp6, hits give low values 0.981 | locus YGL078C, strain dbp3, hits give low values 0.993 | locus YGL086W, strain mad1, hits give low values 0.991 | locus YGL167C, strain pmr1, hits give low values 0.971 | locus YGL173C, strain kem1, hits give low values 0.99 | locus YGL227W, strain vid30, hits give low values 0.974 | locus YGL240W, strain doc1, hits give low values 1 | locus YGL248W, strain PDE1, hits give low values 1.03 | locus YGL253W, strain hxk2, hits give low values 0.977 | locus YGR078C, strain PAC10, hits give low values 1.03 | locus YGR135W, strain pre9, hits give low values 1.01 | locus YGR229C, strain SMI1, hits give low values 1.01 | locus YGR252W, strain gcn5, hits give low values 0.978 | locus YHR013C, strain ard1, hits give low values 0.949 | locus YHR027C, strain rpn1, hits give low values 0.989 | locus YHR030C, strain SLT2, hits give low values 1.02 and 1 | locus YHR079C, strain IRE1 (second series), hits give low values 1 | locus YHR079C, strain IRE1, hits give low values 0.964 | locus YHR094C, strain hxt1, hits give low values 0.989 | locus YHR129C, strain ARP1, hits give low values 1.02 | locus YHR142W, strain chs7, hits give low values 0.987 | locus YHR200W, strain rpn10, hits give low values 0.989 | locus YIL066C, strain RNR3, hits give low values 1.03 | locus YIL073C, strain SPO22, hits give low values 0.994 | locus YIL125W, strain kgd1, hits give low values 0.991 | locus YIR030C, strain dcg1, hits give low values 1.01 | locus YJL092W, strain hpr5, hits give low values 0.98 | locus YJL095W, strain BCK1 (second series), hits give low values 0.991 | locus YJL095W, strain BCK1, hits give low values 1.05 and 0.989 | locus YJL115W, strain asf1, hits give low values 1 | locus YJL129C, strain trk1, hits give low values 0.987 | locus YJL134W, strain LCB3, hits give low values 1.02 | locus YJL154C, strain vps35, hits give low values 0.989 | locus YJL164C, strain tpk1, hits give low values 0.995 | locus YJL166W, strain qcr8, hits give low values 0.989 | locus YJL168C, strain set2, hits give low values 1 | locus YJL187C, strain SWE1 (second series), hits give low values 1.02 | locus YJL187C, strain SWE1, hits give low values 0.991 | locus YJR043C, strain POL32, hits give low values 1.03 | locus YJR066W, strain TOR1, hits give low values 0.945 | locus YKL009W, strain mrt4, hits give low values 1.01 | locus YKL068W, hits give low values 1.01 | locus YKL085W, strain MDH1 (second series), hits give low values 0.997 | locus YKL085W, strain MDH1, hits give low values 0.997 | locus YKL160W, strain elf1, hits give low values 1 | locus YKL190W, strain CNB1, hits give low values 1.02 | locus YKR001C, strain vps1, hits give low values 0.999 | locus YKR026C, strain gcn3, hits give low values 0.976 | locus YKR091W, strain srl3, hits give low values 0.977 | locus YLL001W, strain dnm1, hits give low values 0.99 | locus YLL026W, hits give low values 0.98 | locus YLL041C, strain sdh2, hits give low values 0.992 | locus YLR027C, strain aat2, hits give low values 0.99 | locus YLR039C, strain RIC1, hits give low values 1.08 | locus YLR058C, strain SHM2, hits give low values 1.03 | locus YLR102C, strain apc9, hits give low values 0.993 | locus YLR113W, strain HOG1, hits give low values 0.949 | locus YLR221C, strain rsa3, hits give low values 1 | locus YLR258W, strain gsy2, hits give low values 0.97 | locus YLR262C, strain YPT6 (second series), hits give low values 0.989 | locus YLR262C, strain YPT6, hits give low values 1.09 | locus YLR268W, strain sec22, hits give low values 0.984 | locus YLR320W, strain mms22, hits give low values 0.984 | locus YLR330W, strain CHS5, hits give low values 1.02 | locus YLR342W, strain FKS1 (second series), hits give low values 1.04 | locus YLR342W, strain FKS1, hits give low values 0.979 | locus YLR357W, strain rsc2, hits give low values 1.01 | locus YLR370C, strain arc18, hits give low values 1 | locus YLR371W, strain rom2, hits give low values 0.981 | locus YLR384C, strain iki3, hits give low values 0.991 | locus YLR418C, strain cdc73, hits give low values 1.01 | locus YML016C, strain PPZ1, hits give low values 1.02 | locus YML032C, strain rad52, hits give low values 1.01 | locus YML120C, strain ndi1, hits give low values 1.01 | locus YML124C, strain tub3, hits give low values 0.991 | locus YMR058W, strain fet3, hits give low values 1.01 | locus YMR078C, strain ctf18, hits give low values 1 | locus YMR125W, strain sto1, hits give low values 1 | locus YMR129W, hits give low values 0.975 | locus YMR205C, strain PFK2, hits give low values 0.96 | locus YMR223W, strain ubp8, hits give low values 1.01 | locus YMR231W, strain pep5, hits give low values 0.976 | locus YMR307W, strain GAS1, hits give low values 1.07 | locus YNL067W, strain RPL9B, hits give low values 1.03 | locus YNL071W, strain lat1, hits give low values 1 | locus YNL183C, strain NPR1, hits give low values 0.949 | locus YNL209W, strain ssb2, hits give low values 0.986 | locus YNL233W, strain BNI4, hits give low values 1.01 | locus YNL248C, strain rpa49, hits give low values 1.05 | locus YNL250W, strain rad50, hits give low values 1 | locus YNL271C, strain bni1, hits give low values 0.995 | locus YNL298W, strain CLA4, hits give low values 0.995 | locus YNL307C, strain MCK1, hits give low values 0.987 | locus YNL322C, strain KRE1 (second series), hits give low values 0.99 | locus YNL322C, strain KRE1, hits give low values 1.02 | locus YNR049C, strain mso1, hits give low values 0.986 | locus YNR052C, strain pop2, hits give low values 0.984 | locus YOL012C, strain htz1 0.81 | locus YOL147C, strain pex11, hits give low values 0.991 | locus YOR001W, strain rrp6, hits give low values 1.01 | locus YOR061W, strain CKA2, hits give low values 1.03 | locus YOR069W, strain VPS5, hits give low values 1.01 | locus YOR070C, strain gyp1, hits give low values 0.988 | locus YOR080W, strain dia2, hits give low values 0.992 | locus YOR083W, strain WHI5, hits give low values 1.01 | locus YOR106W, strain vam3, hits give low values 0.977 | locus YOR136W, strain idh2, hits give low values 0.98 | locus YOR144C, strain elg1, hits give low values 0.986 | locus YOR184W, strain ser1, hits give low values 0.99 | locus YOR231W, strain MKK1, hits give low values 0.978 | locus YOR265W, strain rbl2, hits give low values 0.988 | locus YOR270C, strain vph1, hits give low values 0.976 | locus YOR290C, strain snf2, hits give low values 1.01 | locus YOR316C, strain cot1, hits give low values 0.997 | locus YPL051W, strain arl3, hits give low values 1.01 | locus YPL078C, strain atp4, hits give low values 0.995 | locus YPL106C, strain sse1, hits give low values 1.05 | locus YPL240C, strain hsp82, hits give low values 0.995 | locus YPL241C, strain CIN2, hits give low values 1.02 | locus YPL256C, strain CLN2, hits give low values 1.05 | locus YPR119W, strain clb2, hits give low values 0.995 | locus YPR141C, strain kar3, hits give low values 1 | locus YPR163C, strain tif3, hits give low values 0.991 | locus YPR167C, strain met16, hits give low values 0.995 | strain wtn01, hits give low values 0.977
